For one experiment, the target named is Focal adhesion kinase 1 (Homo sapiens) (UniProt Q05397). The experiment can be described thus: small-molecule microarray binders of FAK, primary screen, biochemical, 635/667 nm fluorescence, BSA, DTT (AID 1130).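 Also: composite of spot emission at 667 nm and signal to noise over triplicate slides.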 The conditions noted are these: PTK2 binding, 635 nm fluorescence, higher = more signal.
Chain of Focal adhesion kinase 1 (Homo sapiens) (Q05397 whole entry, looked up): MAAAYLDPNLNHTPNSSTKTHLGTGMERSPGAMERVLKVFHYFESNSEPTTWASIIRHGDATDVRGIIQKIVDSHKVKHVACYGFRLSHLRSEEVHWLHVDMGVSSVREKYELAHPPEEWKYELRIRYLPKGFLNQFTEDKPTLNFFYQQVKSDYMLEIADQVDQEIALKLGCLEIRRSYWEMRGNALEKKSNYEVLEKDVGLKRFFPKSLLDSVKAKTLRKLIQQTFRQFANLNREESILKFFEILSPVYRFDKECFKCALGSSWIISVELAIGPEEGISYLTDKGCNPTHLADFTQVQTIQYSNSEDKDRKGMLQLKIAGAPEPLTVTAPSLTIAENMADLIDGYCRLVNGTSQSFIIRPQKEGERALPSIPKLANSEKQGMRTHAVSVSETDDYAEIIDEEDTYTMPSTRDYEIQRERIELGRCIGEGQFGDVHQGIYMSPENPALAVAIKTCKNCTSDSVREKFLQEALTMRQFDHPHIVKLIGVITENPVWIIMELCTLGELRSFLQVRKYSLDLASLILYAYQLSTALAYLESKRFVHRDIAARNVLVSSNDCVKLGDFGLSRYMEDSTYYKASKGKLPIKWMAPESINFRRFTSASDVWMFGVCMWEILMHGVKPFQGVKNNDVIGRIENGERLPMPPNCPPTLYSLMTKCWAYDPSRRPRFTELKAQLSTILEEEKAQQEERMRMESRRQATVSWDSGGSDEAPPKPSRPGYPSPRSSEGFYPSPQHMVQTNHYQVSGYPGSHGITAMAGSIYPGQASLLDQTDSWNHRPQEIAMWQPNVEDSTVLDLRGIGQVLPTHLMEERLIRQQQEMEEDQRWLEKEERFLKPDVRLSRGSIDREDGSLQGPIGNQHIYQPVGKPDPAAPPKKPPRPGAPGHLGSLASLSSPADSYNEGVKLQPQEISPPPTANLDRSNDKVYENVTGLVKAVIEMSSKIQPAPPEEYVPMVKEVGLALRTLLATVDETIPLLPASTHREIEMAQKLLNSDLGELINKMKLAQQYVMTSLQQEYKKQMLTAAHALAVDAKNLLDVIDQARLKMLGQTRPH
`C=CC[C@@]1(C(N)=O)N=C(c2ccc(OCCCO)cc2)O[C@@H]1c1ccccc1N=[N+]=[N-]`: the composite z-score amounted to 0.231.
The molecule `CCN(CC)c1ccc(N2CC=CC34O[C@@H]5C=CCOC(=O)[C@@H]5[C@H]3C(=O)N(CCCCCO)[C@@H]4C2=O)cc1` (some centres not stated) yielded a composite z-score of -0.0973.
As for `COCCOC(=O)N1C(=O)[C@@]2(c3cc(C#CCC(C(=O)OC)C(=O)OC)ccc31)[C@H](c1ccc(OCCO)cc1)N1[C@H](c3ccccc3)[C@H](c3ccccc3)OC(=O)[C@H]1[C@@H]2C(=O)NC[C@H](O)c1ccccc1`, the composite z-score turned out to be 0.418.

The next experiment relates to Fibrinogen (Alexa647-labelled). As to the kind of experiment: fibrinogen binders on compound microarrays, profiling panel, artefact control for SMM control-protein annotation, biochemical, small-molecule microarray, 635/667 nm fluorescence (AID 1131).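 Also: z-score merges 667 nm fluorescence with per-spot signal-to-noise over triplicate slides.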 The conditions noted are these: fibrinogen-A647 binding fluorescence, higher = more signal.
`C=CC[C@]1(C(=O)O)N=C(c2ccc(OCCCO)cc2)O[C@H]1c1ccccc1CN=[N+]=[N-]`: the composite z-score was -0.276.
For the molecule `C[N+](C)(C)CCCCNC(=O)[C@H]1C[C@H]2C(=O)N3CCC[C@H]3C(=O)N2[C@H]1c1ccc(O)cc1`, the composite z-score came out at 0.228.
`[N-]=[N+]=NCc1ccccc1[C@@H]1OC(c2ccc(OCCCO)cc2)=N[C@]1(Cc1ccccc1)C(=O)O` gave a composite z-score of 0.635.
`CN(C)CCCN1C(=O)[C@@]2(c3ccc([N+](=O)[O-])cc3)CC(=O)N(C3CCCCC3)[C@@H]2c2ccc(CO)cc21`: the composite z-score is -0.916.
With `CCOC1=C2C(c3ccc(C)cc3)N(S(=O)(=O)c3ccc(C)cc3)CC2n2c(=O)n(-c3ccccc3)c(=O)n2C1` (configuration not stated), the composite z-score came to 0.933.
For `O=C1c2ccccc2[C@](Cc2ccccc2I)(C(=O)O)[C@H](c2ccc(CO)cc2)N1Cc1ccccc1C(F)(F)F`, the composite z-score stood at 0.9.
`CCCCCCCCCCC(O)C1C=CC2C(=O)N(c3ccccc3)C(=O)C2N1Nc1ccc([N+](=O)[O-])cc1` (configuration not stated): the composite z-score was 0.992.
In the case of `CCOC(=O)C1=CC[C@@H](c2cccc(Cl)c2)N(S(=O)(=O)c2ccc(C)cc2)[C@H]1c1ccc(C#N)cc1`, the composite z-score is 0.716.
Take `CCCCCCC#C[Si](O[C@H](c1ccccc1)c1cn([C@H](C)c2ccccc2)nn1)(C(C)C)C(C)C`: the composite z-score was found to be 0.574.
The molecule `O=C(NCC(F)(F)F)[C@@H]1c2ccccc2C(=O)N(Cc2ccccc2)[C@H]1c1ccc(CO)cc1` registered a composite z-score of -1.17.
Turning to `O=C1OCC=C[C@H]2OC34C=CCN(c5ccc(Cl)cc5)C(=O)[C@H]3N(CCCO)C(=O)[C@@H]4[C@@H]12` (some centres not stated), the composite z-score was -1.02.
The molecule `CCOC(=O)N1C(c2ccc(OCCCO)cc2)=NC(C(=O)OC)N1C(=O)OCC` (configuration not stated) came in with a composite z-score of 0.864.
`Cc1ccc(S[C@]2(C(=O)NCC(F)(F)F)CC(=O)N(C3Cc4ccccc4C3)[C@@H]2c2ccc(CO)cc2I)cc1` yielded a composite z-score of -0.161.
With `[N-]=[N+]=Nc1ccccc1C[C@]1(C(=O)N2CCCCC2)N=C(c2ccc(OCCCO)cc2)O[C@H]1c1ccccc1N=[N+]=[N-]`, the composite z-score is 0.945.
In turn, `C=CCNC(=O)[C@H]1[C@@H]2C(=O)O[C@@H](c3ccccc3)[C@@H](c3ccccc3)N2[C@@H](c2ccc(O)cc2)[C@]12C(=O)Nc1ccc(C#Cc3ccc(OC)cc3)cc12` displayed a composite z-score of 0.789.
Turning to `[N-]=[N+]=NCc1ccccc1C[C@]1(C(=O)NCc2ccccc2)COC(c2ccc(OCCCO)cc2)=N1`, the composite z-score worked out at 0.948.
Same read-out and setting: the value for `O=C1OCC=C[C@H]2OC34C=CCN(CCN5CCOCC5)C(=O)[C@H]3N(CCCCCCO)C(=O)[C@@H]4[C@@H]12` (some centres not stated) was -0.469.
`[N-]=[N+]=Nc1ccccc1[C@H]1OC(c2ccc(OCCCO)cc2)=N[C@@]1(CCS(=O)(=O)c1ccccc1)C(=O)N1CCOCC1`: the composite z-score worked out at 1.
The molecule `COC(=O)[C@@]1(Cc2ccccc2)[C@H]2c3cc(C(=O)N(C)C)n(Cc4cc(F)c(F)c(F)c4)c3C[C@H]2CN1C(=O)c1ccccc1` yielded a composite z-score of 0.832.
`O=C1O[C@H](c2ccccc2)[C@H](c2ccccc2)N2[C@H]1[C@@H](C(=O)N1CCCCCCC1)[C@]1(C(=O)Nc3ccc(C#CC4=CCCCC4)cc31)[C@H]2c1ccc(O)cc1` had a composite z-score of 0.535.
As for `[N-]=[N+]=NCc1ccccc1C[C@]1(C(N)=O)N=C(c2ccc(OCCCO)cc2)O[C@H]1c1ccccc1N=[N+]=[N-]`, the composite z-score was determined as 0.751.
`C=CCOC(=O)[C@H]1[C@@H]2C(=O)O[C@@H](c3ccccc3)[C@@H](c3ccccc3)N2[C@@H](c2ccc(OCCOC(=O)[C@H]3C[C@H]4C(=O)N[C@@H](CCCC[N+](C)(C)C)C(=O)N4[C@H]3c3ccc(O)cc3)cc2)[C@]12C(=O)Nc1ccccc12` yielded a composite z-score of 0.252.
Molecule `CC(C)NC(=O)[C@@]1(c2ccc([N+](=O)[O-])cc2)CC(=O)N(C(C)C)[C@@H]1c1ccc(CO)cc1` came in with a composite z-score of -0.961.
Turning to `COc1ccc([Si](C)(C)[C@@H]2[C@@H](CCn3cc([C@H](O)c4ccccc4)nn3)O[C@]3(C(=O)N(C)c4ccccc43)[C@H]2C)cc1`, the composite z-score was -0.892.

Source of the values: PubChem BioAssay.
